The values that follow come from PubChem BioAssay (NCI).

Compounds without any hit were thinned out: in the full panel of roughly 83,000, 20% have a hit.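 Interpretation: 100, growth as untreated; towards 0, rising growth inhibition; 0, no net growth; 0 to -100, cell death. Compounds scoring below 10 were considered active.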 Values without a mark were called inactive. Calls of active or inactive are those of the source.

Holding throughout (test): NCI-60 one-dose screen, 48 h (100 = growth as untreated, 0 = no growth, -100 = all killed)
What all share (conditions): 10 µM unless noted

Assay [1] concerns SR leukemia.
The test system of assay [2] is RPMI-8226 leukemia.
Assay [3] relates to OVCAR-8 ovarian.
Assay [4] deals with OVCAR-5 ovarian.
Assay [5] has as its system OVCAR-4 ovarian.
The test system of assay [6] is SK-OV-3 ovarian.
Assay [7] concerns IGROV1 ovarian.
In assay [8] the test system is OVCAR-3 ovarian.
Assay [9] has as its system HS 578T breast.
Assay [10] concerns NCI/ADR-RES ovarian.

With `O=C(CBr)c1ccc(OC(=O)c2ccccc2)cc1`, the growth is 88.6% in assay [1]; 89.9% in assay [2]; 104% in [3]; 102% in assay [4]; 99% in assay [5]; 100% in assay [6]. The growth is 116% in [7], 105% in [8], 108% in assay [9] and 101% in [10].
In the case of `CCCCCCCCCCCCCCCCCC[S+](C)CC` (stereo not given), the growth in assay [1] is 32.7%; in [2], 30.4%; in [3], 13.9%; in assay [4] it was 9.31% (active); in [5], 7.76% (active); in assay [6], 49.5%. The growth in assay [7] was -34.2% (active); in [8] it was 45.1%; in assay [9] it was 35.9%; in assay [10], 84.7%.
Take `CCCCCCCCCCCC[n+]1ccc(CCCCCCCCC)cc1`: the growth in assay [1] was -32% (active); in [2] it was -54.6% (active); in [3], -80.4% (active); in assay [4], -16.8% (active); in assay [5], -79.1% (active); in assay [6] it was -18.9% (active). Further, the growth in [7] was -79.5% (active); in [8] it was -85.3% (active); in assay [9], -7.56% (active); in assay [10] it was 35.8%.
On to `Nc1ccc(-c2ccc(N)c(S(=O)(=O)O)c2)cc1S(=O)(=O)O`, for which the growth was 153% in assay [1]; 110% in assay [2]; 116% in assay [3]; 116% in assay [4]; 108% in assay [5]; 103% in assay [6]. Besides, the growth in assay [7] is 120%; in assay [8], 108%; in assay [9] it was 113%; in assay [10], 114%.
For the molecule `CC(C)c1ccc(C(=O)OC2CCCC2)cc1`, the growth in assay [1] was 105%; in [2] it was 98.3%; in assay [3], 113%; in assay [4], 101%; in [5] it was 106%; in [6], 107%. Moreover, the growth in assay [7] was 103%; in assay [8], 99.3%; in [9], 101%; in assay [10], 99.9%.
For the molecule `O=S(=O)(O)c1cnccn1`, the growth in assay [1] is 110%; in assay [2], 104%; in assay [3], 107%; in assay [4], 96.6%; in assay [5] it was 113%; in assay [6] it was 89.6%. Also, the growth in [7] is 105%; in [8], 103%; in assay [9] it was 112%; in assay [10], 102%.
`OC(Cc1cc(CC(O)(C(F)(F)F)C(F)(F)F)nc(CC(O)(C(F)(F)F)C(F)(F)F)c1)(C(F)(F)F)C(F)(F)F`: the growth in assay [1] is 4.85% (active); in assay [2], -7.53% (active); in assay [3], 9.71% (active); in [4], 16.1%; in assay [5], 6.38% (active); in assay [6] it was -16.8% (active). Moreover, the growth in assay [7] was 20.4%; in assay [8], -3.61% (active); in [9], 5.53% (active); in [10], 3.76% (active).
In the case of `O=C1C=CC(=O)N1c1cccc2c1CCCC2`, the growth in [1] was 87.6%; in [2], 100%; in assay [3], 110%; in [4], 103%; in assay [5], 102%; in [6], 99.5%. Also, the growth in [7] was 97.5%; in assay [8], 106%; in assay [9], 114%; in assay [10], 112%.
Consider `S=C1SCN(Cc2cccs2)CN1Cc1cccs1`, for which the growth in assay [1] is 59.3%; in assay [2], 58%; in assay [3], 104%; in assay [4], 98.8%; in assay [5] it was 94.4%; in [6], 108%. Also, the growth in assay [7] was 106%; in assay [8] it was 111%; in [9] it was 91.1%; in assay [10], 108%.
For `CCc1cnc2ccccc2c1/C=C/c1ccc(N(C)C)cc1`, the growth in assay [1] is 4.96% (active); in [2], 67.3%; in assay [3], 59.5%; in assay [4], 75%; in assay [5] it was 79.3%; in assay [6], 38.5%. In addition, the growth was 42% in assay [7], 16.9% in assay [8], 62.8% in assay [9] and 21.8% in assay [10].
For `COC(=O)c1nc(=S)[nH]c(C(=O)OC)c1C(=O)c1ccc(Cl)c(Cl)c1`, the growth was 115% in assay [1]; 105% in [2]; 111% in assay [3]; 118% in assay [4]; 104% in assay [5]; 107% in assay [6]. Further, the growth in assay [7] is 112%; in assay [8], 122%; in assay [9], 102%; in assay [10], 110%.
`O=C1/C(=C/c2ccccn2)CCc2ccccc21`: the growth is 51.2% in assay [1]; 14.6% in [2]; 109% in assay [3]; 108% in [4]; 104% in [5]; 86.6% in assay [6]. Further, the growth was 114% in assay [7], 109% in [8], 98.1% in assay [9] and 106% in assay [10].
Consider `O=[N+]([O-])c1ccc([I+]c2ccccc2)cc1`, for which the growth was 17.7% in assay [1]; 41.6% in [2]; -27.6% (active) in assay [3]; -85.8% (active) in [4]; -91% (active) in assay [5]; 50.2% in [6]. The growth was 43.4% in [7], -15.3% (active) in [8], 1.04% (active) in assay [9] and 28.9% in assay [10].
`NC(CS/C(Cl)=C/Cl)C(=O)O` (stereo not given): the growth in assay [1] is 96%; in assay [2], 36.2%; in assay [3] it was 64.6%; in [4], 99.8%; in [5] it was 101%; in [6], 94%. Further, the growth in [7] is 96.4%; in assay [8], 102%; in [9], 104%; in assay [10], 86.2%.
Turning to `CCCCOS(=O)(=O)c1ccccc1`, the growth in [1] was 126%; in assay [2], 126%; in assay [3] it was 120%; in [4], 95.8%; in [5] it was 104%; in assay [6], 113%. Besides, the growth is 131% in assay [7], 112% in assay [8], 107% in [9] and 107% in assay [10].
Regarding `Cc1cc(=O)oc2cc(O)cc(O)c12`, the growth in [1] is 106%; in assay [2], 111%; in assay [3] it was 105%; in assay [4], 96.4%; in [5] it was 104%; in [6] it was 104%. The growth in assay [7] is 108%; in [8], 99.2%; in assay [9], 106%; in [10], 108%.
With `C(=N\Nc1ccc2ccccc2n1)/c1ccccn1`, the growth was 6.86% (active) in assay [1]; 25.1% in assay [2]; 18.5% in assay [3]; 47.4% in [4]; 22.2% in assay [5]; 26.1% in [6]. Also, the growth in assay [7] is 2.7% (active); in [8], 44.7%; in assay [9], 38.4%; in [10] it was 18.6%.
Take `O=C1C=C(Cl)C(=O)c2ccccc21`: the growth was 94.7% in [1]; 84.7% in assay [2]; 91.6% in assay [3]; 113% in [4]; 92.5% in assay [5]; 94.7% in assay [6]. In addition, the growth in assay [7] is 92.3%; in [8], 89.8%; in [9], 111%; in [10], 102%.
Consider `CC(C)(C)CC(C)(C)c1ccc(OCCOCCSC(=N)N)cc1`, for which the growth was -24.4% (active) in [1]; -43.6% (active) in assay [2]; 58.5% in assay [3]; 73.6% in assay [4]; 33% in assay [5]; 55.9% in assay [6]. Further, the growth in [7] is 54.9%; in [8], 25.3%; in assay [9], 33.9%; in [10], 45.5%.
With `CC(C)=C1C=C2CC[C@@H]3[C@](C)(CCC[C@@]3(C)C(=O)O)[C@H]2CC1`, the growth in [1] is 99%; in [2], 107%; in assay [3], 100%; in assay [4], 96.8%; in assay [5] it was 94.4%; in assay [6], 105%. Moreover, the growth was 103% in [7], 98.9% in assay [8], 110% in assay [9] and 100% in assay [10].
On to `c1ccc(-c2cccc(-c3ccccn3)n2)nc1`, for which the growth in assay [1] was 7.98% (active); in assay [2], 20.8%; in assay [3], 12%; in [4], 59%; in assay [5], 33.3%; in [6] it was 7.86% (active). In addition, the growth in assay [7] is 19.3%; in assay [8], 28.2%; in assay [9], 67%; in assay [10], 1.8% (active).
Take `O=C(/C(Cl)=N/O)c1ccc(-c2ccccc2)cc1`: the growth was -24% (active) in assay [1]; 85.2% in assay [2]; 97.8% in assay [3]; 109% in assay [4]; 112% in assay [5]; 99.5% in assay [6]. Further, the growth in assay [7] was 71.8%; in [8], 72.3%; in [9] it was 110%; in assay [10], 99.9%.
As to `Cc1cccc2c(N)c3ccccc3nc12`, the growth was 2.95% (active) in assay [1]; -15.4% (active) in assay [2]; -9.82% (active) in assay [3]; 7.56% (active) in assay [4]; 1.48% (active) in assay [5]; -3.15% (active) in assay [6]. For the same molecule, the growth is -13.2% (active) in assay [7], -17.3% (active) in [8], 16.5% in [9] and -47.5% (active) in [10].
Regarding `CCCC[n+]1c(/C=C\c2c(OC)cc(OC)cc2OC)ccc2ccccc21`, the growth in assay [1] was -34.6% (active); in [2], -25.6% (active); in assay [3] it was -27.7% (active); in [4], 24.3%; in assay [5], 9.07% (active); in assay [6], -14.3% (active). Moreover, the growth in assay [7] is 9.69% (active); in [8], -16.7% (active); in assay [9], 16.4%; in assay [10], 76.8%.
For the molecule `CCCCCCCCCCCCCCCCSC(=NCC)NCC`, the growth was -43.3% (active) in assay [1]; -43.3% (active) in assay [2]; -15.4% (active) in [3]; 44.5% in [4]; 2% (active) in assay [5]; 72.1% in [6]. Further, the growth is -89.3% (active) in assay [7], -18.1% (active) in assay [8], 66.1% in assay [9] and 25.4% in assay [10].
Consider `CN(C)CCSC1=Nc2ccc(Cl)cc2C(c2ccccc2Cl)N(C)C1` (stereo not given), for which the growth in assay [1] was 44.1%; in assay [2], 50.7%; in [3], 78.8%; in [4] it was 88.4%; in assay [5], 39.4%; in [6] it was 72%. Further, the growth was 41.6% in assay [7], 59.9% in assay [8], 24.2% in assay [9] and 66% in [10].
Consider `CCOC(=O)NC(/C=C/c1ccccc1)NC(=O)OCC`, for which the growth in [1] was 103%; in assay [2], 101%; in assay [3], 108%; in assay [4], 108%; in assay [5], 109%; in [6], 90.3%. In addition, the growth in assay [7] is 106%; in assay [8], 107%; in [9], 103%; in [10], 109%.
As for `C=C(C(N)=O)C(N)C(=O)O` (stereo not given), the growth in assay [1] was 83.4%; in [2] it was 104%; in assay [3] it was 108%; in [4] it was 113%; in assay [5], 115%; in [6] it was 112%. In addition, the growth in [7] is 99.8%; in [8], 105%; in assay [9], 114%; in assay [10], 112%.
In the case of `CCCCN(CCCC)CCCCCCCCCCO`, the growth in [1] was 81%; in [2] it was 133%; in assay [3], 107%; in [4], 97.3%; in assay [5], 93.4%; in assay [6], 109%. The growth in [7] was 94%; in [8], 104%; in [9] it was 105%; in [10], 103%.
